Source: PubChem BioAssay
TGFb inhibitor = inhibitors of TGF-b signaling; Potency, µM (top dose mostly 46.1 µM), actives largely listed as inhibitors; HepG2 CAGA-GFP TGF-b/SMAD3 reporter, GFP fluorescence, 18 h; TGF-beta stimulated, 500 pg/mL final; 1.2% of 410,000 active; AID 588855; further: nearly all actives have a fitted effect of over 65% in size
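Inhibition was scored as loss of TGF-beta-induced (500 pg/mL final, 18 hours, 37 degrees C) GFP in HEPG2 cells carrying a CAGA-GFP reporter, in DMEM with 1% FBS. Well GFP was summed per cell; Activity was normalised to unstimulated and stimulated DMSO wells, then concentration-response fitting.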
S2 tox = cell viability loss in ATXN counter-screen; S2 cells (HEK-293 line with an ATXN2-luciferase reporter) viability, CellTiter-Fluor protease fluorescence, 24 h; Potency, µM (series often up to 56.7 µM), hits mostly cytotoxic; 0.49% of 400,000 active; AID 651635; further: nearly all actives have a fitted effect of over 40% in size
HepG2 viability = kills HepG2 cells in TGF-b inhibitor counter-screen | HepG2 CAGA-GFP viability, ATP luminescence, 18 h | Potency, µM (highest dose often 46.1 µM), hits mostly cytotoxic | 0.76% of 410,000 active | AID 588856
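HepG2 CAGA-GFP cells (1000/well, DMEM with 1% FBS) received compound, then TGF-beta at 500 pg/mL final, and were incubated 18 hours at 37 degrees C. Viability was read by CellTiter-Glo luminescence. Media-only wells were set as complete cell-killing and DMSO as no toxicity.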
ATXN2 expr inh = inhibitors of ATXN2 expression; 0.72% of 360,000 active; Potency, µM (series often up to 57 µM), actives largely listed as inhibitors; HEK-293 ATXN2-luciferase reporter, luminescence, 24 h; further: nearly all actives have a fitted effect of over 55% in size
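qHTS (up to 57 uM final) was run with 24 h compound exposure of reporter cells at 37 °C. Each well was multiplexed: SteadyGlo luminescence measured ATXN2-luciferase expression after a fluorogenic Gly-Phe-AFC viability readout (25 uM final).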
IL1B secr inh = inhibitors of inflammasome signaling (IL-1 beta secretion); THP-1 LPS/ATP IL-1B secretion, AlphaLISA, 16 h; active compounds read low; activity change, % at 57.5 µM; 4.7% of 360,000 active; in the data active means activity change below about -50%; inconclusive means mostly about -30% to -49%
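Secreted IL-1B measured by AlphaLISA bead assay after 16 h compound exposure of THP-1 cells; compounds (final up to 57.5 uM) added 1 h before LPS (250 ng/mL) and ATP (1.25 mM) stimulation; lower signal means less secretion.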
Hits are given with their value; i = inactive; ? = inconclusive; nt = not tested or not shown; [ ] = remark or other dose. Rows were chosen to be rich in hits. Some 5.7% of all compounds tested hit in one or more screens of this group. Unless noted, the call rests on the fitted dose curve; in most records, active means well fitted curve in the direction sought with a large enough effect; inconclusive means small, poorly fitted or top-dose-only effect, or another doubt; inactive means no such curve, though single readings can be large; an effect the other way counts as inactive or inconclusive.

SMILES | TGFb inhibitor | S2 tox | HepG2 viability | ATXN2 expr inh | IL1B secr inh
Cc1ccc(C(=O)CCS(=O)(=O)c2ccc(F)cc2)cc1 | 16µM | i | 13µM | i | i
O=C(/C(=C/c1ccccc1)n1cncn1)c1ccc(Cl)cc1Cl | ? | i | i | i | -100
Cc1ccc(CNC(=O)c2nc(SCc3ccc(F)cc3)ncc2Cl)cc1 | i | nt | i | nt | nt
Cc1cccc(NC(=O)Cn2c(=O)n(Cc3ccco3)c(=N)c3c4c(sc32)COC(C)(C)C4)c1 | i | i | i | i | i
COC(=O)COc1ccc(/C=N/NC(=O)c2ccc(N(Cc3ccccc3)S(C)(=O)=O)cc2)cc1 | ? | i | i | i | -95
CC(C)c1ccc(/C=C2\C(=O)N(CCN3CCOCC3)C(=S)N2C)cc1 | i | i | i | i | -94
COc1cccc(CNC(=O)c2c(C)oc3nc(C)nc(N4CCOCC4)c23)c1 | i | nt | i | nt | nt
Cc1ccc(CNc2nc(C)c(-c3ccn(CCN4CCOCC4)n3)s2)o1 | nt | i | nt | nt | nt
CCn1ncc([C@@H]2C[C@H]3CN(Cc4ccccc4C)C(=O)[C@]34CCCN24)c1C | i | i | i | nt | i
COc1ccc(N(CC2CO2)S(=O)(=O)c2ccccc2)cc1 (stereo unspecified) | i | i | i | i | -69
COc1ccccc1-c1ncn(Cc2cccc(-c3ccccc3)c2)c1CC(C)C | nt | 11µM | nt | 11µM | -91
COc1ccc(-n2c(-c3ccccc3F)nc3c(cnn3-c3ccc(C)cc3)c2=O)cc1 | ? | nt | i | nt | nt
COC(=O)c1cn(NC(=O)c2cc([N+](=O)[O-])ccc2F)c(=O)c2ccccc12 | i | i | i | 1.1µM | -93
CCOc1ccc(NC(=S)N(CCCN2CCCC2)Cc2cccn2Cc2ccc(Cl)cc2)cc1 | i | i | i | i | i
COCCNC(=O)c1ccc(-n2c(-c3ccccc3)cc3c2CCCCC3)cc1 | ? | nt | i | nt | nt
C/C=C/C1=CC(=O)C[C@H](c2ccc(F)cc2)C1 | ? | i | i | i | ?
Cc1cccc(NC(=O)CSc2ncc(-c3ccc(Br)cc3)[nH]2)c1 | ? | ? | 13µM | ? | nt
N#Cc1ccc(/C=C2/C=Cc3ccccc32)cc1 | i | nt | i | nt | nt
CCSc1nsc(NC(=O)Nc2ccccc2F)n1 | ? | ? | i | i | -93
Cc1ccn2c(Nc3ccc(F)cc3)c(-c3ccccn3)nc2c1 | i | ? | i | i | nt
CCCNC(=O)c1nnsc1S(=O)(=O)c1ccc(Cl)cc1 | ? | ? | 18µM | i[11.3 µM] | -106
S=C(Nc1ccccc1)N1CCN(C/C=C/c2ccccc2)CC1 | i | i | i | i | i
CCc1ccc(-n2nc(C)c3c(C(=O)Nc4cccc(C(F)(F)F)c4)cc(C)nc32)cc1 | i | i | i | ? | nt
COc1cc(SC)ccc1C(=O)Nc1c(Cl)cncc1Cl | ? | i | i | i | -67
N=c1n(CCN2CCOCC2)c2ccccc2n1CC(O)COc1ccccc1 (stereo unspecified) | i | i | i | i | i
SMILES | TGFb inhibitor | S2 tox | HepG2 viability | ATXN2 expr inh | IL1B secr inh
CCOC(=O)c1cnc2ccccc2c1NCCc1ccc(OC)c(OC)c1 | ? | ? | i | ? | i
Cc1ccc(/C=N/Nc2cn[nH]c(=O)n2)o1 | i | i | i | i | i
Cc1ccc(S(=O)(=O)CCC(=O)c2ccc(F)cc2)cc1 | ? | i | i | i | -61
O=C(c1cccs1)c1c[nH]cc1-c1ccccc1 | i | i | i | i | -57
Oc1ccc(/C=N/NC(=S)Nc2cccnc2)c(O)c1 | ? | i | i | ? | -65
CCC[N+]1(CC#CCC(c2ccccc2)c2ccccc2)CCCCC1 | i | ? | i | ? | -85
Cc1cccc(-n2c(C)nnc2SCC(=O)NC(C)c2ccco2)c1 (stereo unspecified) | i | nt | i | nt | nt
O=C(Nc1ccccc1C(F)(F)F)c1ccc(CN2CCC(Cc3ccccc3)CC2)cc1 | ? | i | i | i | -52
O=C(NCCCN1CCCCCC1)c1ccc2c(c1)sc1nc(-c3ccccc3)cn12 | ? | nt | 16µM | nt | nt
Cc1cc(C)c(NC(=O)C2CCN(c3nc4ccccc4n4cccc34)CC2)c(C)c1 | nt | nt | i | nt | nt
CCOC(=O)[C@]12CCCC=C1N(Cc1cccc3ccccc13)C(=O)[C@H](CC(=O)NCc1cccs1)C2 | nt | ? | nt | i | i
COc1cc(OC)cc(-c2nnc(SCC(=O)N(Cc3ccccc3)C(C)(C)C)o2)c1 | i | i | i | i | i
CN(C)c1ccc(C2Nc3ccc4ccccc4c3C3=C2C(=O)CC(C)(C)C3)cc1Br (stereo unspecified) | nt | nt | nt | i | nt
CCOC(=O)c1c(NC(=O)CSc2nnnn2-c2ccccc2)sc2c1CC(C)(C)NC2(C)C | i | ? | i | ? | -61.9
COc1cc(CN2CCOc3ccc(CN4CCC(O)(c5cccnc5)CC4)cc3C2)ccc1F | nt | i | nt | nt | nt
O=C(NCc1cccc(Cl)c1)c1cnn2c1NC(c1ccco1)CC2C(F)(F)F (stereo unspecified) | i | i | i | i | -53
Cc1ccc(C)c(S(=O)(=O)c2cn(C)c3cc(N4CCCCC4C)c(F)cc3c2=O)c1 (stereo unspecified) | i | nt | i | nt | nt
CC(C)CCCCCCCCCCCCC(=O)NCC(=O)NC1C(O)C(O)C(Nc2ncnc3nc[nH]c23)OC1C(O)CO (stereo unspecified) | ? | i | i | i | -100
Cc1cccn2c(=O)c(/C=C(\C#N)C(N)=O)c(N3CCN(Cc4ccc5c(c4)OCO5)CC3)nc12 | i | i | i | i | -51.4
COc1ccc(/C=N/NC(=O)c2c(-c3ccccc3)noc2C)cc1 | i | i | i | i | i
CCCC1/C(=N/O)CC(c2ccccc2)NC1c1ccccc1 (stereo unspecified) | i | i | i | i | -98
Cc1csc2c(N3CCN(C(=O)Nc4ccccc4)CC3)ncnc12 | i | i | i | i | ?
Cc1ccc(NC(=O)C(=O)NCC(c2cccnc2)N2CCc3ccccc3C2)cc1 (stereo unspecified) | ? | nt | i | nt | nt
Cc1nc(Cl)nc(N(C)c2ccccc2)c1[N+](=O)[O-] | i | i | i | i | -82
Cn1nc(-c2ccccc2F)c2cc(C(=O)Nc3ccc4c(c3)OCCO4)sc21 | i | ? | i | i | -65
COc1ccc(-c2ccc(NS(=O)(=O)c3ccc(OC)c(OC)c3)cc2)nn1 | i | i | i | i | nt
CC(=O)Nc1ccc(Nc2cc(C(C)C)nc3c(-c4ccccc4)c(C)nn23)cc1 | ? | ? | i | ? | -76
C=Cc1ccc(Cn2nc(-c3ccc(C)cc3)ccc2=O)cc1 | ? | i | i | i | -79
CN1CCN(c2nc(-c3ccccc3)ncc2S(=O)(=O)c2ccccc2)CC1 | i | i | i | i | -51.6
N#C/C(=C\c1ccc(O)cc1)C(=O)NCC1CCCO1 (stereo unspecified) | i | i | i | i | nt
